Assay outcomes (PubChem)
12-LOX inh – Primary qHTS assay for inhibitors of human arachidonate 12S-lipoxygenase (ALOX12): Round 2; Polyunsaturated fatty acid lipoxygenase ALOX12 (Homo sapiens), P18054; purified 12hLO, xylenol orange hydroperoxide absorbance; Potency, µM (top dose mostly 108 µM), without a hit: top-dose activity change, negative = inhibition, hits mostly inhibitors; AID 1671190, 2021; 580,000 compounds, 1.1% hits; note: potency is the fitted concentration of half-maximal effect; % is set by controls: 0 for no effect and ±100 for the full control effect
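Hydroperoxide product was detected by ferrous iron/xylenol orange as the 573 to 405 nm absorbance ratio. Arachidonic acid at 40 uM (final) was turned over for 30 min at room temperature by 150 nM human 12hLO, pH 7.0 Hepes buffer, after 15 min compound preincubation.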
G9a inh – qHTS Assay for Inhibitors of Histone Lysine Methyltransferase G9a; 350,000 compounds, 8.8% hits; G9a H3K9 monomethylation, AlphaScreen, 2 h; AID 504332, 2011; Potency, µM (highest dose often 102 µM), without a hit: at the top dose activity, negative = inhibition, usual class: inhibitors; Histone-lysine N-methyltransferase EHMT2 (Homo sapiens), Q96KQ7; note: potency is the fitted concentration of half-maximal effect; % is set by controls: 0 for no effect and ±100 for the full control effect; nearly all actives have a fitted effect of over 75% in size
Target sequence (Q96KQ7 913-1193 limits assumed): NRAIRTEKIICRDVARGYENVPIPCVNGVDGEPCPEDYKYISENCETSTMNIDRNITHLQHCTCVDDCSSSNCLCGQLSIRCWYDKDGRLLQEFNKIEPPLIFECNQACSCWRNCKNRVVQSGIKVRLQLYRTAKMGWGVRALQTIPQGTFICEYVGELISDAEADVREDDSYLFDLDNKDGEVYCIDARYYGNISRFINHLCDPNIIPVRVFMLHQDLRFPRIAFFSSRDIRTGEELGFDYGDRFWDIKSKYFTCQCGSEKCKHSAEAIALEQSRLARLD
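Readings reflect AlphaScreen signal from monomethyl-H3K9 antibody detection. HMT at 20 nM; substrate b-H3K9 500 nM; cofactor SAM 20 uM; 2 h RT reaction; compounds tested as titrations in qHTS with 15 min preincubation.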
GRP78 ERSR act – qHTS for Inducers of the Endoplasmic Reticulum Stress Response (ERSR) in Human Glioma: qHTS | 420,000 compounds, 0.02% hits | U87-MG GRP78 promoter luciferase reporter, 16 h | Potency, µM, inactives show at the top dose activation, usual class: activators; note: potency is the fitted concentration of half-maximal effect; series mostly up to about 76 µM; % of control where 0% means no effect; nearly all actives have a fitted effect of over 35% in size
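Stably transfected U87-MG glioma cells carrying a GRP78-based luciferase sensor; 16 h compound incubation. Luminescence end-point read 10 min after Bright-Glo addition at room temperature.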
VDR inhibitor – Inhibitors of the vitamin D receptor (VDR): qHTS. VDR-SRC2-3 peptide fluorescence polarization, 2 h. Vitamin D3 receptor (Homo sapiens), P11473. Potency, µM, without a hit: max response, negative = inhibition, most hits filed as inhibitors. 400,000 compounds, 0.93% hits; note: potency is the fitted concentration of half-maximal effect; % is set by controls: 0 for no effect and ±100 for the full control effect
Target sequence (P11473 whole entry, looked up): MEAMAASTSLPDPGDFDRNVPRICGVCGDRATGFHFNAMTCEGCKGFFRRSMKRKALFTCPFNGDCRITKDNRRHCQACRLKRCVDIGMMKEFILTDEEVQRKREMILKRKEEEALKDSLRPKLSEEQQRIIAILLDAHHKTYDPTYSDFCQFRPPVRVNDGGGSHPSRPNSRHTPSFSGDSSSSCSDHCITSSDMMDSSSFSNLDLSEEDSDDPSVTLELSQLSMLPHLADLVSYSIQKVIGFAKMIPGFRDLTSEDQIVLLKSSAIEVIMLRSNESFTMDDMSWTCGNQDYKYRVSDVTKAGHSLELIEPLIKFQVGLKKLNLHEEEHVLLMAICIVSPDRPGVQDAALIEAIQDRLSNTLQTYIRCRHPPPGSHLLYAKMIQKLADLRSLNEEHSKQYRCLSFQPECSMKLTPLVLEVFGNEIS
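Fluorescence polarization assay of small-molecule disruption of VDR binding to coregulator peptide SRC2-3. Compounds and controls pin-transferred, then read after 2 h incubation at ambient room temperature.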
Sfp PPTase inh – qHTS Assay for Inhibitors of Bacillus subtilis Sfp phosphopantetheinyl transferase (PPTase) | 4'-phosphopantetheinyl transferase ffp (Bacillus subtilis), Q9F4F7 | Biochemical Sfp PPTase activity, qHTS | 310,000 compounds, 3.5% hits | Potency, µM, inactives show largest response in the series, negative = inhibition, hits mostly inhibitors | AID 1490, 2009;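 note: the enzyme is Sfp with the accession as filed and its product quenches rhodamine fluorescence; potency is the fitted concentration of half-maximal effect; 0% = enzyme reaction without inhibitor and -100% = no enzyme wells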
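Fluorescence-quenching assay: 15 nM Sfp-PPTase preincubated 15 min at room temperature with compound, then 5 uM rhodamine-CoA and 12.5 uM BHQ-2-labelled YbbR peptide added. Fluorescence (ex 525/em 598 nm) read at start and after 30 min; difference gives rate.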
USP1-UAF1 confirm – Inhibitors of USP1/UAF1: Hit Validation in Primary Assay | AID 540327, 2011 | Ub-Rhodamine cleavage, fluorescence kinetic read | shares compounds with VDR inhibitor | Potency, µM (highest dose often 114 µM), for the others: at the highest dose activity change, negative = inhibition, actives largely listed as inhibitors | 50 compounds, 50% hits
VDR inh confirm – qHTS for Inhibitors of the vitamin D receptor (VDR): Hit Validation in Primary Screen; AID 602199, 2012; VDR-coactivator inhibition assay, qHTS confirmation; Potency, µM, actives largely listed as inhibitors; shares compounds with VDR inhibitor; 840 compounds, 89% hits; note: potency is the fitted concentration of half-maximal effect
VDR FP – qHTS for Inhibitors of the vitamin D receptor (VDR): Hit Validation using a Fluorescein Assay. VDR-coactivator binding, fluorescein fluorescence polarization. 840 compounds, 48% hits. AID 602200, 2012. Potency, µM (highest dose often 57.1 µM), inactives show top-dose activity change, negative = inhibition, actives largely listed as inhibitors. shares compounds with VDR inhibitor; note: potency is the fitted concentration of half-maximal effect
VDR bla reporter – qHTS for Inhibitors of the vitamin D receptor (VDR): Hit Validation using a Beta-Lactamase Assay. 840 compounds, 23% hits. Potency, µM (top dose mostly 46.1 µM), for inactives: at the highest dose activity change, negative = inhibition, usual class: inhibitors. shares compounds with VDR inhibitor. VDR beta-lactamase reporter cells, FRET ratio; cells co-treated with VDR agonist LG190178. AID 602202, 2012; note: potency is the fitted concentration of half-maximal effect; % is set by controls: 0 for no effect and ±100 for the full control effect
VDR cytotox – qHTS for Inhibitors of the vitamin D receptor (VDR): Hit Validation using a Cytotoxicity Assay; shares compounds with VDR inhibitor; cytotoxicity counter-screen, cell viability, qHTS; Potency, µM (doses to about 48.3 µM), for inactives: at the highest dose activity change, negative = cytotoxicity, usual class: cytotoxic; 840 compounds, 18% hits; AID 602204, 2012;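 note: potency is the fitted concentration of half-maximal effect; plate controls were DMSO for no effect and high-concentration cycloheximide for full effect; nearly all actives have a fitted effect of over 75% in size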
Active calls of the source: *; ? = inconclusive; nt = no result given; [ ] = another dose, or the depositor's remark. This excerpt belongs to a sample that is enriched for hits. Calls come from the whole dose curve; as a rule, active = well fitted curve in the direction sought with a large enough effect; inconclusive = small, poorly fitted or top-dose-only effect, or another doubt; inactive = no such curve, though single readings can be large; an effect the other way counts as inactive or inconclusive.

SMILES | 12-LOX inh | G9a inh | GRP78 ERSR act | VDR inhibitor | Sfp PPTase inh | VDR inh confirm | VDR FP | VDR bla reporter | VDR cytotox | others
O=C(CN1CCN(c2ccc(F)cc2)CC1)NCc1ccc(F)cc1 | 22% | 5% | -4% | 1% | 8% | nt | nt | nt | nt
O=C(NC1CCc2ccccc21)c1cc2c(s1)CCCC2 (stereo not drawn) | -3% | nt | nt | nt | nt | nt | nt | nt | nt
O=[N+]([O-])c1ccc(-n2nnnc2-c2ccccc2)c([N+](=O)[O-])c1 | -20% | -6%[59 µM] | -15% | -21% | 10% | nt | nt | nt | nt
O=C(c1ccncc1)N1CCC(Cc2nc(-c3ccccc3)n[nH]2)CC1 | 33% | nt | nt | nt | nt | nt | nt | nt | nt
Cc1nc(Nc2ccc(Cl)cc2)c2oc3ccccc3c2n1 | -16% | 2%[0.501 µM] | -7% | ? | -10% | nt | nt | nt | nt
CCN(CC)c1ccc(NC(=O)COc2ccccc2C#N)cc1S(=O)(=O)Nc1ccccc1OC | ? | 2.5µM* | -2% | 79µM* | ? | 9.5* | ? | 0% | 17%
CN(Cc1ccccc1)C(=O)COC(=O)CNS(=O)(=O)c1ccc2ccccc2c1 | ? | -29%[59 µM] | -2% | -8% | nt | nt | nt | nt | nt
CCOC(=O)c1c(-c2ccccc2)csc1NC(=O)c1nc(S(=O)(=O)CC)ncc1Cl | -11% | ? | 0% | 18µM* | nt | 3.2* | ? | 4.6µM* | 21µM*
O=C(O)CSc1cc(NS(=O)(=O)c2ccc(Cl)cc2)c2ccccc2c1O | 2.8µM* | 4µM* | 5% | 3.5µM* | 10µM* | 30* | ? | ? | ?
CS(=O)(=O)c1nc(-c2ccc(F)cc2)cc(C(F)(F)F)n1 | -2% | 45µM* | -15% | 7.9µM* | ? | 19* | ? | ? | ?
COc1ccc(/C=C/C(=O)c2ccc([N+](=O)[O-])o2)cc1OC | 0% | 3%[12.7 µM] | -12% | 18µM* | nt | 3.5* | 3.5µM* | 3.3µM* | 17µM*
COc1ccc(OC)c(/C=C/C(=O)c2ccc(Cl)cc2)c1 | -11% | 165% | ? | 45µM* | -7% | 18* | 22µM* | ? | 3%
Cc1cc(C)c(S(=O)(=O)Nc2cc(SCC(=O)O)c(O)c3ccccc23)cc1C | nt | 2.2µM* | ? | 22µM* | 8.9µM* | 5.3* | 11µM* | 0% | ?
O=C(O)/C=C/c1ccc(SC(F)F)cc1 | -28% | nt | nt | nt | nt | nt | nt | nt | nt
COc1ccc2cc(C(=O)NCC(=O)NC3CC3)c(C)nc2c1 | -8% | nt | nt | nt | nt | nt | nt | nt | nt
CN1CCC2(CC1)N=C(c1ccc(F)cc1)C(=S)N2C(=O)c1ccccc1 | ? | 22µM* | -2% | 45µM* | 50µM* | 19* | ? | 1% | ?
CONC(=O)COc1ccc(C(C)(C)C)cc1 | 0% | nt | nt | nt | nt | nt | nt | nt | nt
CCS(=O)(=O)c1ncc(Cl)c(C(=O)Nc2ccc(S(=O)(=O)N3CCC(C)CC3)cc2)n1 | -13% | 45µM* | -19% | 14µM* | -19% | 5.3* | 3.5µM* | 8.2µM* | 3.7µM*
COc1ccc(S(=O)(=O)Nc2cc(SCC(=O)O)c(O)c3ccccc23)cc1 | ? | 2µM* | -10% | ? | 7.1µM* | 16* | 14µM* | ? | ?
COc1ccc(C)cc1N1C(=N)/C(=C2/Nc3ccccc3S2)C(c2ccccc2)C1=O (stereo not drawn) | -18% | 10µM* | -1% | ? | -7% | 10* | 8.9µM* | -20% | -6%
c1ccc(COc2ccc(OCCCn3cncn3)cc2)cc1 | -8% | -6%[59 µM] | -11% | -4% | 7% | nt | nt | nt | nt
Cc1ccc(S(=O)(=O)Nc2nsc(N)n2)cc1 | 0% | 32µM* | -4% | 7.1µM* | 35µM* | 5.3* | ? | 27% | -10%
NC1(C(=O)O)CCCCC1c1ccccc1 (stereo not drawn) | -16% | nt | -4% | -4% | nt | nt | nt | nt | nt
O=C(Nc1ccccc1)N1CCN(c2cc(=O)n3nc(-c4ccco4)sc3n2)CC1 | -45% | nt | nt | nt | nt | nt | nt | nt | nt
C=CC(C)(C)c1[nH]c2ccccc2c1C1=C(O)C(=O)C(c2c[nH]c3c(CC=C(C)C)cccc23)=C(O)C1=O | ? | nt | -2% | 18µM* | -24% | nt | nt | nt | nt | USP1-UAF1 confirm=?
SMILES | 12-LOX inh | G9a inh | GRP78 ERSR act | VDR inhibitor | Sfp PPTase inh | VDR inh confirm | VDR FP | VDR bla reporter | VDR cytotox | others
Cc1ccc(S(=O)(=O)N2CCN(C(C)C)CC2)cc1 | 5% | -6% | -5% | -6% | 13% | nt | nt | nt | nt
CCNc1nc2c(c(=O)[nH]c(=O)n2C)n1CCOc1ccccc1 | 14% | nt | nt | nt | nt | nt | nt | nt | nt
Cc1nc(C(=O)NNC(=O)c2ccc(Cl)cc2)cs1 | 22% | ? | 2% | 3% | -3% | nt | nt | nt | nt
Cc1nnc(SCC(=O)c2ccc(F)c(F)c2)n1Cc1ccccc1 | -13% | nt | nt | nt | nt | nt | nt | nt | nt
CCc1ccc2[nH]c(=O)c(CN(Cc3ccccc3)Cc3nnnn3C(C)(C)C)cc2c1 | nt | nt | 1% | -12% | nt | nt | nt | nt | nt
Cc1cc(NC(=O)CCN2C(=O)/C(=C\c3ccccc3)SC2=S)no1 | 26% | 4% | -6% | -15% | 10% | nt | nt | nt | nt
CCCCOc1ccc(NC(=O)C(C)Oc2ccccc2F)c2cccnc12 (stereo not drawn) | 21% | nt | nt | nt | nt | nt | nt | nt | nt
CCN1C(=O)C2CC3(CCN(C(=O)c4ccc(C)s4)CC3)CN2C1=O (stereo not drawn) | 25% | nt | nt | nt | nt | nt | nt | nt | nt
CCn1c(CSc2nnc(-c3ccncc3)n2CCOC)nc2cc(C(=O)O)ccc21 | ? | -32% | -4% | 13µM* | -3% | 21* | 22% | 5% | 19%
